Results on 4 molecules are retold here after ChEMBL document CHEMBL1961873, “Compounds: GSK PKIS; Assays: Nanosyn kinase panel” (2012).

Assay [1] addresses 5'-AMP-activated protein kinase catalytic subunit alpha-2 (Homo sapiens) (UniProt P54646). The settings on record: at 1 µM.
Assay [2] concerns the target T1, NUAK family SNF1-like kinase 1 (Homo sapiens) (UniProt O60285).
T1 sequence (whole entry): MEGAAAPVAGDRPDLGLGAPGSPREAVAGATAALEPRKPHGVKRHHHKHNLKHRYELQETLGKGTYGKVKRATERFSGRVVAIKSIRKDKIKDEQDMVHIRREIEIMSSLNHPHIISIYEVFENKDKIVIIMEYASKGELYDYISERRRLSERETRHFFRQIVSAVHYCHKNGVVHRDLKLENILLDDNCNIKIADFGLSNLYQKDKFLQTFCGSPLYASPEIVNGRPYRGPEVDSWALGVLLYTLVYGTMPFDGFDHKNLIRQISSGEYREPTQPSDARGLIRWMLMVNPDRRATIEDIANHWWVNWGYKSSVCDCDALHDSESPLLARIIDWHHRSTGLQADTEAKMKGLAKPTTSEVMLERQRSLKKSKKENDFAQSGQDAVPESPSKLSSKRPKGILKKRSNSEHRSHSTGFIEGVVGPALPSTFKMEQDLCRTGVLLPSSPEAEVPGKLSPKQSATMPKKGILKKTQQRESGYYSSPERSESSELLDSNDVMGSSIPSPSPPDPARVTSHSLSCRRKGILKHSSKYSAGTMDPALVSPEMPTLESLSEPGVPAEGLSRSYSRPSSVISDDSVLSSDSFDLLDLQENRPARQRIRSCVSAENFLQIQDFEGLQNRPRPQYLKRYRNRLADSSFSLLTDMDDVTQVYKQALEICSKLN
The settings on record: at 0.1 µM.

In assay [3] the target is T1, NUAK family SNF1-like kinase 1 (Homo sapiens). Conditions: at 1 µM.
Assay [4] concerns the target T2, Serine/threonine-protein kinase BRSK1 (Homo sapiens) (UniProt Q8TDC3).
T2 sequence (whole entry): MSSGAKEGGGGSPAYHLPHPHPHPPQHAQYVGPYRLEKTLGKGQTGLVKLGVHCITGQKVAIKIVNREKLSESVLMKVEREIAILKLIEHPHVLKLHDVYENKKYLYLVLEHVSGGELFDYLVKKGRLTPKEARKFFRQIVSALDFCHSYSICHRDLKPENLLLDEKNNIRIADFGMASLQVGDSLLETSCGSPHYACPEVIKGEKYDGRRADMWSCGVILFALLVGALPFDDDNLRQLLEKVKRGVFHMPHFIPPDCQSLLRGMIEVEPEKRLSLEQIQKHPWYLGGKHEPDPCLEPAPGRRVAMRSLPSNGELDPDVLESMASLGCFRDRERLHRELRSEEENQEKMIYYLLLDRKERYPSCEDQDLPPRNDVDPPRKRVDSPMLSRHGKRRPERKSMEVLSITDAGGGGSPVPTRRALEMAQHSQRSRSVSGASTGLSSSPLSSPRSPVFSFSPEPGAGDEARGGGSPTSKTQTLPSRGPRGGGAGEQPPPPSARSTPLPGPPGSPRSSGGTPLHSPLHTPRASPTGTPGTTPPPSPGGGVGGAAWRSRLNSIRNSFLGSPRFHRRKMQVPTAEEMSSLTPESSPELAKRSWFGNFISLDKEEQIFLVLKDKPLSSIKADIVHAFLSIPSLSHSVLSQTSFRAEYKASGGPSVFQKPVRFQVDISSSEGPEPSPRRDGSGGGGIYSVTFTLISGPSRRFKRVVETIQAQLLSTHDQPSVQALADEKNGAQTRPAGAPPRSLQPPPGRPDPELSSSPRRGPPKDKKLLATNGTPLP
Conditions: at 0.1 µM.

Assay [5] addresses T2, Serine/threonine-protein kinase BRSK1 (Homo sapiens). The settings on record: at 1 µM.
Assay [6] concerns the target T3, Serine/threonine-protein kinase BRSK2 (Homo sapiens) (UniProt Q8IWQ3).
T3 sequence (whole entry): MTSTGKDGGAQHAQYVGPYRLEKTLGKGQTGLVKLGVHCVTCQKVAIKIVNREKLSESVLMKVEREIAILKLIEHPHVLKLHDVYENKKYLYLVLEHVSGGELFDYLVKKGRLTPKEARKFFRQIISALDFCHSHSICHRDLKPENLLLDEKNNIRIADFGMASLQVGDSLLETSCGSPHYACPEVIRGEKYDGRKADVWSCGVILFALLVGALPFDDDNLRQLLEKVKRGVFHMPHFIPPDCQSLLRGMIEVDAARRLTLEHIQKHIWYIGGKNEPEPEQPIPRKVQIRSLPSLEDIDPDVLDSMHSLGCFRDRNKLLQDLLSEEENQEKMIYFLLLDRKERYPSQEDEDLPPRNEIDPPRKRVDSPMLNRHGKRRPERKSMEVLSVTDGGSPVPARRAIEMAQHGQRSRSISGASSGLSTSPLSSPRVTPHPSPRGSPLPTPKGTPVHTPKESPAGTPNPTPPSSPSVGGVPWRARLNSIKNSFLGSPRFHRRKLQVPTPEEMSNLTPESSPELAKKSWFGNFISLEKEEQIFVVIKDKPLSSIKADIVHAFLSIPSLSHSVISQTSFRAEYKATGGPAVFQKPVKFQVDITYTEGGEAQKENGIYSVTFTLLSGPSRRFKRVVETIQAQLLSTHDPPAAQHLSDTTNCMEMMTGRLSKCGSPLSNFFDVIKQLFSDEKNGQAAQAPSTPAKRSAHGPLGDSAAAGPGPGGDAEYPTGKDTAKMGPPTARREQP
Conditions: at 0.1 µM.

The target of assay [7] is T3, Serine/threonine-protein kinase BRSK2 (Homo sapiens). Conditions: at 1 µM.
For assay [8], the target named is Calcium/calmodulin-dependent protein kinase type 1D (Homo sapiens) (UniProt Q8IU85). Conditions: at 0.1 µM.
Calcium/calmodulin-dependent protein kinase type 1D (Homo sapiens), sequence (Q8IU85 whole entry, looked up): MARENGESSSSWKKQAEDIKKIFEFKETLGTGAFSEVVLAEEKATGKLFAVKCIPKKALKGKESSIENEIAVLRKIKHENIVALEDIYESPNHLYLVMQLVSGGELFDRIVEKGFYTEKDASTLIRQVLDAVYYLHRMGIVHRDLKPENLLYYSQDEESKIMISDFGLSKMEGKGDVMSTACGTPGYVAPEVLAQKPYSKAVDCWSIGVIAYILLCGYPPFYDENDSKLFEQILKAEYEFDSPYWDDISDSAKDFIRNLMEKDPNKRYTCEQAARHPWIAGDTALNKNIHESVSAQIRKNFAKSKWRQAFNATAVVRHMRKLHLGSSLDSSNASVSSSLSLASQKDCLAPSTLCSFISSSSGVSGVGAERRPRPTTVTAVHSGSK
For assay [9] the target is unchanged. The settings on record: at 1 µM.
The target in assay [10] is Calcium/calmodulin-dependent protein kinase type II subunit alpha (Homo sapiens) (UniProt Q9UQM7). Conditions: at 0.1 µM.
Calcium/calmodulin-dependent protein kinase type II subunit alpha (Homo sapiens), sequence (Q9UQM7 whole entry): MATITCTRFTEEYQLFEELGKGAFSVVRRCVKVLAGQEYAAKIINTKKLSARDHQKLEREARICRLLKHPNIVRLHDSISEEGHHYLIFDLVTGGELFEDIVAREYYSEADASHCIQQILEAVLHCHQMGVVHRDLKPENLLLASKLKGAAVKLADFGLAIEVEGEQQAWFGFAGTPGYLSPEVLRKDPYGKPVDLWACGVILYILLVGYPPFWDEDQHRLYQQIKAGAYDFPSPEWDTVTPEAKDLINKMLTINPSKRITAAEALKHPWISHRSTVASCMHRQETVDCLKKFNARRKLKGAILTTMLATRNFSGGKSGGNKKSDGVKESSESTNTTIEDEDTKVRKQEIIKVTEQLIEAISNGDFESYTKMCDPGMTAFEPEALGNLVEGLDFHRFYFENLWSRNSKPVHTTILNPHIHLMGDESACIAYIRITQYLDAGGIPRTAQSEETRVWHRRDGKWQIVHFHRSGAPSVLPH
Assay [11] has the same target. Conditions: at 1 µM.
The target in assay [12] is Calcium/calmodulin-dependent protein kinase type II subunit delta (Homo sapiens) (UniProt Q13557). The settings on record: at 0.1 µM.
Calcium/calmodulin-dependent protein kinase type II subunit delta (Homo sapiens), sequence (Q13557 whole entry): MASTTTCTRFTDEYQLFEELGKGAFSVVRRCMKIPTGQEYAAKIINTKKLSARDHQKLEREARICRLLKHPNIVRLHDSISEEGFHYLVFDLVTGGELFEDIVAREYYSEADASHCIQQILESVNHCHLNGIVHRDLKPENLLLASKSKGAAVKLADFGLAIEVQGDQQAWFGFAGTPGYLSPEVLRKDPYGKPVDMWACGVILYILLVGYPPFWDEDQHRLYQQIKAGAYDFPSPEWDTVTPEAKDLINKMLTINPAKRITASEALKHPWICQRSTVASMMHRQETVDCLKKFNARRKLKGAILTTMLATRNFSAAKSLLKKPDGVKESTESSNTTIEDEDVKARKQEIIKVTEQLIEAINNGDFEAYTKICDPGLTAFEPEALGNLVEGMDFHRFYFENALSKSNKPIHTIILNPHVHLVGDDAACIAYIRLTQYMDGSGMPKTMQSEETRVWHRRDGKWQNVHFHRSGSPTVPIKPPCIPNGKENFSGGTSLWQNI
For assay [13] the target is unchanged. Conditions: at 1 µM.
Assay [14] addresses T4, Calcium/calmodulin-dependent protein kinase type IV (Homo sapiens) (UniProt Q16566).
T4 sequence (whole entry): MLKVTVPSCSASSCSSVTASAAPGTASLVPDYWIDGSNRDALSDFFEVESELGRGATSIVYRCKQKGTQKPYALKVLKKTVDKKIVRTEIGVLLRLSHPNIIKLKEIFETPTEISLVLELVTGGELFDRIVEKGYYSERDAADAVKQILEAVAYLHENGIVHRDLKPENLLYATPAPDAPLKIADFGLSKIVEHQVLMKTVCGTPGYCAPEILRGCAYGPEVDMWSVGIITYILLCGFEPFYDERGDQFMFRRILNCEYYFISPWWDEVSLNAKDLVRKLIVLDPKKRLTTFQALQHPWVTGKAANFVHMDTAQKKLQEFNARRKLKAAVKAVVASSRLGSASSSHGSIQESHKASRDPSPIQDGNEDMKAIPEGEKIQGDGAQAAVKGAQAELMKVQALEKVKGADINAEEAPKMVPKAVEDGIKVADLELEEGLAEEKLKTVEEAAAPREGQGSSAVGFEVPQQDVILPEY
The settings on record: at 0.1 µM.

The target of assay [15] is T4, Calcium/calmodulin-dependent protein kinase type IV (Homo sapiens). The settings on record: at 1 µM.
In assay [16] the target is T5, Serine/threonine-protein kinase Chk1 (Homo sapiens) (UniProt O14757).
T5 sequence (whole entry): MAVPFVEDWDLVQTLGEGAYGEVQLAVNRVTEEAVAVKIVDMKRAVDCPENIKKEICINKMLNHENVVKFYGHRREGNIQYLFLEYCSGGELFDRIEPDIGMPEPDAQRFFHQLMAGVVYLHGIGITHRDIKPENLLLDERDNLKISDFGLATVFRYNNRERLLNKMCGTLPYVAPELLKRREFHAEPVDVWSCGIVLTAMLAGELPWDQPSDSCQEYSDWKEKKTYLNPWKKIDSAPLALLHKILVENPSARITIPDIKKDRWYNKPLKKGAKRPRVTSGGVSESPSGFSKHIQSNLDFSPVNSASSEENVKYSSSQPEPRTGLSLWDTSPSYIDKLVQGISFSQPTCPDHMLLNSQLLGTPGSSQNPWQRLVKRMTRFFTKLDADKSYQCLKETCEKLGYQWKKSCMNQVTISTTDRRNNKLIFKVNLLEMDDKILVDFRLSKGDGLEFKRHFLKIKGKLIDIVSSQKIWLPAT
Conditions: at 0.1 µM.

Assay [17] deals with T5, Serine/threonine-protein kinase Chk1 (Homo sapiens). The settings on record: at 1 µM.
For assay [18], the target named is Serine/threonine-protein kinase Chk2 (Homo sapiens) (UniProt O96017). The settings on record: at 0.1 µM.
Serine/threonine-protein kinase Chk2 (Homo sapiens), sequence (O96017 whole entry): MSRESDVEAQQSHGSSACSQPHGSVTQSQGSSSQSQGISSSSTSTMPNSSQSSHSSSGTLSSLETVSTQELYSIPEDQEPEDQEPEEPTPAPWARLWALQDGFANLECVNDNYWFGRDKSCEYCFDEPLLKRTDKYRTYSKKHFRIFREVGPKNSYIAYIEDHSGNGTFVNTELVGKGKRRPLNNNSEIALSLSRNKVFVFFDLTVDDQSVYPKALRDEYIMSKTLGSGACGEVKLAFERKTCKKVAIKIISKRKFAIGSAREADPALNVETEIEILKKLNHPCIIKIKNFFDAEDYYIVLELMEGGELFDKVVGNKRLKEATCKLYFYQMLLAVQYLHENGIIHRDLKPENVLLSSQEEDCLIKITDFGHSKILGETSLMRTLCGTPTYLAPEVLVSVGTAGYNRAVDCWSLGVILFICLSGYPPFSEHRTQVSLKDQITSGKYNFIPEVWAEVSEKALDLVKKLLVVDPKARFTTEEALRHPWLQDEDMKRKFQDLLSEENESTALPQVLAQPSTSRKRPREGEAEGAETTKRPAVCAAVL
For assay [19] the target is unchanged. Conditions: at 1 µM.
For assay [20], the target named is Death-associated protein kinase 1 (Homo sapiens) (UniProt P53355). The settings on record: at 0.1 µM.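 Further: reported figure is the mean inhibition of DAPK1.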
Death-associated protein kinase 1 (Homo sapiens), sequence (P53355 whole entry, looked up): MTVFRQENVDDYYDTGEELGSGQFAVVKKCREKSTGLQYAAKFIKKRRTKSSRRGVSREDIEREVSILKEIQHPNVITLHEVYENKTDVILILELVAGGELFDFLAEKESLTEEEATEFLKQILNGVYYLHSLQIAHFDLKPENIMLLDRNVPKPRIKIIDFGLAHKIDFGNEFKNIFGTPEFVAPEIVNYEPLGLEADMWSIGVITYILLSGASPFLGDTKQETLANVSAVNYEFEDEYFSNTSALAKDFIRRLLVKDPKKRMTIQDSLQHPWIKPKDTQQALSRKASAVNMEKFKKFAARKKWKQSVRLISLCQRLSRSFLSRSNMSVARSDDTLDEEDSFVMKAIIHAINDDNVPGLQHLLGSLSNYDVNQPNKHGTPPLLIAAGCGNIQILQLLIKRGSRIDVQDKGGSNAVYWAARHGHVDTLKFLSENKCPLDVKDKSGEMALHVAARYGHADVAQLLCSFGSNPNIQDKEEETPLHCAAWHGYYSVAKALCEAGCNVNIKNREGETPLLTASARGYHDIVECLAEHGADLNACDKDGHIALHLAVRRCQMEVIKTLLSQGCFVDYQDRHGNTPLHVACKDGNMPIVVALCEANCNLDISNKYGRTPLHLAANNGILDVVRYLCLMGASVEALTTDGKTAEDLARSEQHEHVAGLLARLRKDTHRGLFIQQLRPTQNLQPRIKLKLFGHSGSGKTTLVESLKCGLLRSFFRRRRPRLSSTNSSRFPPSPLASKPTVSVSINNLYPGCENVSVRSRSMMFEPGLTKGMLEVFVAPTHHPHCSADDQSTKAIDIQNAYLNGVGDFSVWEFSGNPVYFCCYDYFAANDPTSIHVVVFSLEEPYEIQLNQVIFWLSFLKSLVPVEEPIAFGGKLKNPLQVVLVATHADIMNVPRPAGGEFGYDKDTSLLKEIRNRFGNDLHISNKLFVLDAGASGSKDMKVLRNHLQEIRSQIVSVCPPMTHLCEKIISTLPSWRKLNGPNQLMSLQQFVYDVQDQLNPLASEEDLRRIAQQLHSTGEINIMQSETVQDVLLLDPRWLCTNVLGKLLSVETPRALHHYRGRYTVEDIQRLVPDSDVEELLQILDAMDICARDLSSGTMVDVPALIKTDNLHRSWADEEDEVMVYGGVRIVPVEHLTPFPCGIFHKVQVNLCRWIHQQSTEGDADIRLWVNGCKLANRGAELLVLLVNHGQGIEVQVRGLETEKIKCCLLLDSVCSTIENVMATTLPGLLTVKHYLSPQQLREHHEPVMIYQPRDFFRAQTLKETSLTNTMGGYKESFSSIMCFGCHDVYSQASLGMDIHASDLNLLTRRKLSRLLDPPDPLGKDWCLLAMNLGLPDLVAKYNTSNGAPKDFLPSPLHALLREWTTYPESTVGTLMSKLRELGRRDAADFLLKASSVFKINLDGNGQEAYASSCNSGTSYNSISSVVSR

Structures are written as SMILES.

5'-AMP-activated protein kinase catalytic subunit alpha-2 (Homo sapiens), sequence (P54646 whole entry, looked up): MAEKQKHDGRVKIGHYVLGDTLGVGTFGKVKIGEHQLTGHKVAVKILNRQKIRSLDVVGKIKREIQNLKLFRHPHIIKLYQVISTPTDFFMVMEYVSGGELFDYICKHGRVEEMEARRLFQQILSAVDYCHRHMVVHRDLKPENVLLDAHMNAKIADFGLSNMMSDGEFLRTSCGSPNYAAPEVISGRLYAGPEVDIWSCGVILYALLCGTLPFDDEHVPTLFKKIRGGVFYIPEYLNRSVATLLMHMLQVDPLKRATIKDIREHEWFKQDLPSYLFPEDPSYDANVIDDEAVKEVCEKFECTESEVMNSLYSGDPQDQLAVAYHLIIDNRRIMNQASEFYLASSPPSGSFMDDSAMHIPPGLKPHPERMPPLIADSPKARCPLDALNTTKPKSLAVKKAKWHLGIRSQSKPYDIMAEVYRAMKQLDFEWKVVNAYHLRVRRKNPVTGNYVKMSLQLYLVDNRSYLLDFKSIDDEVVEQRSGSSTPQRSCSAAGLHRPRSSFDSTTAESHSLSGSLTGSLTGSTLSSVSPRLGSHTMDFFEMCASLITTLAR

Turning to `NS(=O)(=O)c1ccc(Nc2ncc(-c3ccccc3)o2)cc1`, the inhibition was found to be 9.24% in assay [1]; 10.7% in assay [2]; 37.2% in [3]; 1.52% in assay [4]; 15.3% in [5]; 2.58% in assay [6]. Moreover, the inhibition was determined as 17% in [7]; 0.42% in assay [8]; 0.85% in assay [9]; 4.27% in [10]; 4.77% in assay [11]; 2.92% in assay [12]. For the same molecule, the inhibition was 7.79% in assay [13]; -0.86% in assay [14]; -0.71% in [15]; 0.75% in [16]; 7.56% in assay [17]; 1.94% in [18]. Further, the inhibition worked out at 3.97% in [19] and 3.79% in [20].
As to `CC(C)COC(=O)c1ccc2c(c1)/C(=C/Nc1ccc(S(N)(=O)=O)cc1)C(=O)N2`, the inhibition in assay [1] worked out at 36.3%; in [2], 29.6%; in assay [3] it was 75.6%; in assay [4], 5.38%; in assay [5], 38%; in assay [6], 10.1%. The inhibition in assay [7] came to 50.1%; in [8], 1.82%; in [9], 7.89%; in assay [10], 0.26%; in assay [11], 17.5%; in assay [12], 4.43%. Further, the inhibition was 36.7% in assay [13]; 1.85% in [14]; 3.51% in assay [15]; 0.91% in [16]; 18.1% in assay [17]; -0.46% in [18]. In addition, the inhibition in assay [19] was 13.5%; in [20] it was -2.01%.
`O=C(Nc1n[nH]c2cc(-c3ccc(F)cc3)ccc12)C1CC1`: the inhibition in assay [1] turned out to be 6.01%; in [2] it was 0.71%; in [3], 2.52%; in [4], 4.68%; in assay [5], 26.2%; in assay [6], 6.41%. In addition, the inhibition in assay [7] was 33.5%; in [8], 0.43%; in assay [9], 1.06%; in assay [10], 0.76%; in assay [11], 5.83%; in [12] it was 2.59%. Further, the inhibition in assay [13] is 3.77%; in assay [14], -0.12%; in [15], 1.07%; in [16], 8.27%; in assay [17] it was 10.8%; in [18], 6.26%. In addition, the inhibition is 6.67% in assay [19] and 9.31% in assay [20].
On to `CCN(CC)S(=O)(=O)c1ccc(OC)c(Nc2ncc(-c3ccccc3)o2)c1`, for which the inhibition in [1] was 0.95%; in assay [2], 5.96%; in [3], 3.38%; in [4], -0.07%; in assay [5] it was 0.94%; in [6] it was 3.36%. For the same molecule, the inhibition was 6.08% in assay [7]; 0.13% in [8]; -0.06% in [9]; 3.02% in [10]; 6.08% in assay [11]; 2.08% in assay [12]. Besides, the inhibition in assay [13] is 8.27%; in [14], -0.4%; in assay [15], -1.66%; in [16], 1.49%; in [17], 2.79%; in [18] it was -0.98%. Also, the results for the inhibition in assay [19] and in [20] were 2.66% and 4%, respectively.

Usually inhibition stands for the drop in the measured response relative to a control, in per cent.
